EPAC2 antagonist – qHTS for Antagonist of cAMP-regulated guanine nucleotide exchange factor 2 (EPAC2): primary screen; Rap guanine nucleotide exchange factor 4 (Homo sapiens), Q8WZA2; EPAC2 GEF exchange of Rap1B-BODIPY-GDP, fluorescence; Potency, µM (top dose mostly 114 µM), actives largely listed as inhibitors; 360,000 tested, 0.18% active; AID 720708, 2013; note: nearly all actives have a fitted effect of over 45% in size
EPAC1 antag – qHTS for Antagonist of cAMP-regulated guanine nucleotide exchange factor 3 (EPAC1): primary screen; Potency, µM (doses to about 115 µM), usual class: inhibitors; Rap guanine nucleotide exchange factor 3 (Homo sapiens), O95398; AID 720709, 2013; 360,000 tested, 0.14% active; EPAC1 GEF assay, Rap1b-BODIPY-GDP exchange fluorescence; note: nearly all actives have a fitted effect of over 50% in size
EPAC2 ag – qHTS for Agonist of cAMP-regulated guanine nucleotide exchange factor 4 (EPAC2): primary screen | Rap guanine nucleotide exchange factor 4 (Homo sapiens), Q8WZA2 | EPAC2 activation, biochemical qHTS; response scale: 100% = 6.5 mM cAMP response | Potency, µM (top dose mostly 154 µM), usual class: activators | 360,000 tested, 0.079% active; note: nearly all actives have a fitted effect of over 50% in size
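Compounds were added across a concentration range to EPAC2 (100 nM), RAP1B-BODIPY-GDP (250 nM) and GDP (50 uM). After 5 min at room temperature, fluorescence was recorded at 5-min intervals for 30 min.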
USP1-UAF1 inh – Inhibitors of USP1/UAF1: Primary Screen; recombinant USP1/UAF1, Ub-Rhodamine cleavage fluorescence; 390,000 tested, 0.23% active; Potency, µM (highest dose often 57.1 µM), actives largely listed as inhibitors; Ubiquitin carboxyl-terminal hydrolase 1 (Homo sapiens), O94782; note: nearly all actives have a fitted effect of over 60% in size
Target sequence (O94782 whole entry, looked up): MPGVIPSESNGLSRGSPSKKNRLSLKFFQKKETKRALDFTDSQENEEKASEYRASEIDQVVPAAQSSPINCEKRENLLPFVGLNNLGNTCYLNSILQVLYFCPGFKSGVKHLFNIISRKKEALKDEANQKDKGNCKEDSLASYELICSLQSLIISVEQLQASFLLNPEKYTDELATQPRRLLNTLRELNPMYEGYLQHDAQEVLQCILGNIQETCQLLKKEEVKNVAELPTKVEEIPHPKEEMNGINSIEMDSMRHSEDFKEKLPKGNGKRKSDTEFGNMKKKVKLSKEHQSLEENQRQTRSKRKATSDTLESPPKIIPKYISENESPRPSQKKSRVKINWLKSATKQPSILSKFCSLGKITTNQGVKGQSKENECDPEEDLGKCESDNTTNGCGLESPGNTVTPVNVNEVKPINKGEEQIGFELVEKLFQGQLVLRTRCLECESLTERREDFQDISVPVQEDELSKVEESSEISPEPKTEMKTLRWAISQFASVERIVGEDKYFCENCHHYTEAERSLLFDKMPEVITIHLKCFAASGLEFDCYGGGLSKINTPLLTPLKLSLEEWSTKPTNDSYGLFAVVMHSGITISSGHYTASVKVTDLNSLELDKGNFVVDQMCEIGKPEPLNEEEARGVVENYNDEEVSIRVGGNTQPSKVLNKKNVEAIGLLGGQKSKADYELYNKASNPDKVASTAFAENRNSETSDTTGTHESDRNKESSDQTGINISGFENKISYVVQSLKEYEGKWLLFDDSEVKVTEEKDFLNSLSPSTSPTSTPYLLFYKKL
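USP1/UAF1 complex at 1 nM was preincubated with compound for 15 min at room temperature, then Ub-Rho substrate (150nM final) was added. Fluorescence (480/540 nm) was read kinetically, 6 reads every 60 seconds.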
EPAC1 agonist – qHTS for Agonist of cAMP-regulated guanine nucleotide exchange factor 3 (EPAC1): primary screen; Rap guanine nucleotide exchange factor 3 (Homo sapiens), O95398; EPAC1 agonist qHTS, biochemical assay; response scale: 100% = response to 6.5 mM cAMP; Potency, µM (titrated, usually from 154 µM), usual class: activators; 360,000 tested, 0.073% active; AID 720707, 2013; note: nearly all actives have a fitted effect of over 60% in size
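Fluorescent GDP-exchange assay: 100 nM EPAC1 with 250 nM Rap1B preloaded with BODIPY-GDP and 50 uM GDP; compounds tested as concentration series, 5 min at room temperature, then read every 5 min for 30 min (ex 480/em 540 nm); normalized to 6.5 mM cAMP.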
HEK293 tox – qHTS of GLP-1 Receptor Inverse Agonists: Cytotox Screen. 410,000 tested, 0.13% active. HEK293 cAMP-luciferase reporter cells, luminescence, 24 h. AID 624418, 2012. Potency, µM (top dose mostly 38.3 µM), usual class: inhibitors;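 note: loss of luciferase light is scored as toxicity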
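Compound-treated cells are incubated 24 hr at 37 deg C under 5% CO2 after a 12 hour attachment period, then luciferase detection reagent is added and luminescence is measured following 12 min at room temperature; lowered signal indicates toxicity.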
Large screens that a line does not name were inactive. Rows were chosen to be rich in hits. Some 0.55% of all compounds tested hit in one or more screens of this group. Calls come from the whole dose curve; as a rule, active = well fitted curve in the direction sought with a large enough effect; inconclusive = small, poorly fitted or top-dose-only effect, or another doubt; inactive = no such curve, though single readings can be large; an effect the other way counts as inactive or inconclusive.

Cc1cccc(S(=O)(=O)NC(=O)C2(C)CCN2C(=O)Cc2cc(F)ccc2F)c1 (centres undefined)	EPAC1 antag 100µM (no result: USP1-UAF1 inh)
COc1ccc(-n2c(=O)c3sc4ccccc4c3n(CC(=O)NCc3ccccc3)c2=O)cc1	none (no result: EPAC2 antagonist, EPAC1 antag, EPAC2 ag, EPAC1 agonist)
O=C(N/N=C/c1cc(Cl)cc(Cl)c1O)c1ccncc1	EPAC2 ag inconclusive, USP1-UAF1 inh 32µM
CC(C)OC1(c2ccccc2)OC(=O)c2ccccc21 (centres undefined)	EPAC2 antagonist 35µM
CS(=O)(=O)c1ccc(C(=O)OCc2nnc(-c3ccccc3)o2)cc1[N+](=O)[O-]	EPAC1 antag 89µM, HEK293 tox inconclusive
Cn1cccc1-c1cc2n(n1)CCC(=O)N2CCCC(=O)NCc1ccc(F)cc1	USP1-UAF1 inh inconclusive (no result: EPAC2 antagonist, EPAC1 antag, EPAC2 ag, EPAC1 agonist)
Fc1ccc(N2CCN(c3nc4ccccc4c4nc(-c5cccnc5)nn34)CC2)cc1	none (no result: EPAC2 antagonist, EPAC1 antag, EPAC2 ag, EPAC1 agonist)
CCCc1nn2c(=O)cc(COC(=O)c3ccccc3NC(=O)c3ccc(OCC)cc3)nc2s1	USP1-UAF1 inh inconclusive (no result: EPAC2 antagonist, EPAC1 antag, EPAC2 ag, EPAC1 agonist)
COc1ccc(-c2cc(C)no2)cc1S(=O)(=O)NCc1cccs1	none (no result: EPAC2 antagonist, EPAC1 antag, EPAC2 ag, EPAC1 agonist)
c1ccc(Nc2nc(-c3ccccn3)cs2)cc1	HEK293 tox 3.2µM
CCOC(=O)C1=C(N)c2ccccc2CC1C1CCCC1 (centres undefined)	EPAC2 antagonist 16µM
O=C(CSc1nc(-c2ccc(F)cc2)[nH]c1-c1ccc(F)cc1)Nc1ccc2c(c1)OCO2	HEK293 tox inconclusive (no result: EPAC2 antagonist, EPAC1 antag, EPAC2 ag, EPAC1 agonist)
CC(=O)[C@@H]1[C@@H](C(=O)c2ccccc2)[C@]2(C(=O)Nc3ccccc32)[C@H]2C=Cc3cc(F)ccc3N12	none
C[N+]1(C)CCC(=C2c3ccccc3CC(=O)c3sccc32)CC1	USP1-UAF1 inh 28µM
Cc1ccc(N=Cc2cc(Cc3ccccc3Cl)cc([N+](=O)[O-])c2O)c(O)c1	EPAC2 antagonist inconclusive, EPAC1 antag inconclusive, USP1-UAF1 inh 18µM
O=C(N/N=C/c1ccc(Cl)cc1Cl)c1ccncc1	none
COc1cc(NC(=O)c2cc3ccccc3o2)c(OC)cc1Br	EPAC2 ag 10µM
Cc1ccc(S(=O)(=O)/N=C2\C(=O)c3ccccc3C([O-])=C2n2cc[n+](CCC(C)C)c2)cc1	USP1-UAF1 inh inconclusive
O=C(c1ccccc1)[C@@H]1[C@@H](C(=O)c2ccc(F)cc2)[C@@]2(C(=O)Nc3ccccc32)[C@H]2c3ccccc3C=CN12	USP1-UAF1 inh 28µM
O=C(Cn1cnc2scc(-c3cccc([N+](=O)[O-])c3)c2c1=O)NCc1ccco1	EPAC1 antag 56µM
COc1ccc(-c2noc(-c3cccnc3N3CCN(c4ccc(OC)cc4)CC3)n2)cc1	none (no result: EPAC2 antagonist, EPAC1 antag, EPAC2 ag, EPAC1 agonist)
COc1ccc(CCCc2nnc(SCC(=O)Nc3cccc(C)c3)o2)cc1C	none (no result: EPAC2 antagonist, EPAC1 antag, EPAC2 ag, EPAC1 agonist)
Cc1ccc(-c2nnc(Nc3ccc(Br)cc3)c3ccccc23)cc1S(=O)(=O)N1CCN(C)CC1	none (no result: EPAC2 antagonist, EPAC1 antag, EPAC2 ag, EPAC1 agonist)
COc1cccc(C2=CC(c3ccccc3F)n3ncc(C(=O)Nc4ccc(F)cc4)c3N2)c1 (centres undefined)	USP1-UAF1 inh inconclusive (no result: EPAC2 antagonist, EPAC1 antag, EPAC2 ag, EPAC1 agonist)
Nc1ccc2c(S(=O)(=O)O)cccc2c1S(=O)(=O)O	EPAC2 antagonist 56µM, USP1-UAF1 inh inconclusive
O=C1/C(=C/c2ccccc2)CCCc2ccccc21	none
Nc1cc(-c2ccncc2)c[nH]c1=O	EPAC1 antag inconclusive, USP1-UAF1 inh 40µM
Nc1ccccc1S(=O)(=O)c1ccccc1N	none
c1ccc(-c2csc(Nc3cccnc3)n2)nc1	none
COc1ccc(OC)c(NC(=O)CSc2nc(O)cc(=O)n2CC(C)C)c1	EPAC1 antag 56µM
CC(=O)NC(c1ccc(C)cc1)c1cc(Cl)c2cccnc2c1O (centres undefined)	EPAC2 antagonist 40µM
